# Screening results: PubChem, several laboratories
# aSyn 5UTR inh: MLPCN primary screen, SNCA 5' untranslated region; alpha-synuclein 5'UTR reporter, inhibitor activity; inhibition, % (tested at 7.5 µM); 300,000 compounds, 0.82% hits; in the data active = inhibition above about 60%;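 also: H4 neuroglioblastoma cells stably carrying SNCA 5'UTR luciferase fusion; 0% = DMSO wells and 100% = positive control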
# BaF3 tox: counter-screen for JAK2V617F inhibitors: parental Ba/F3 viability inhibitors; CellTiter-Glo ATP luminescence; inhibition, % at 5.6 µM; 220,000 compounds, 1.1% hits; AID 1486;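 active = inhibition above a per-campaign cutoff, the mean inhibition of all tested compounds plus 3 SD, cut at about 27% in these data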;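 also: 0% = DMSO wells and 100% = JAK Inhibitor I control wells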
# Ba/F3 V617F tox: lowers viability of Ba/F3 cells expressing EpoR and JAK2V617F. inhibition, % at 5.6 µM. 220,000 compounds, 1.1% hits. ATP luminescence. AID 1446;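 active = inhibition above the campaign mean plus 3 SD over all tested compounds, cut at about 24% in these data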;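 also: cytokine-independent growth of Ba/F3 cells driven by EpoR plus mutant JAK2; 0% = DMSO-treated cells and 100% = JAK inhibitor I control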
# APP transl inh: APP translation inhibition. AID 1285. inhibition, % at 2 µM. 190,000 compounds, 0.82% hits. SH-SY5Y APP 5'UTR-luciferase reporter, luminescence;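 active = inhibition above a set limit, derived from the sample mean plus 3 SD, cut at about 45% in these data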
# KLF5 inhibitor: suppresses KLF5 promoter-driven expression; DLD-1 KLF5 promoter-luciferase reporter, luminescence; AID 1700; inhibition, % at 5 µM; 290,000 compounds, 0.23% hits;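 active = inhibition above a per-plate limit of that plate's mean compound inhibition plus 3 SD, cut at about 60% in these data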;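 also: 0% = DMSO wells and 100% = LY294002 at 200 µM; higher means less KLF5 promoter-driven luciferase light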
# IEC-6 cytotox: IEC-6 cytotoxicity, counter-screen for KLF5 inhibitors; 290,000 compounds, 0.78% hits; inhibition, % at 5 µM; luminescence viability; AID 1825; in the data active = inhibition above about 22%;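 also: 0% = plate median of test compound wells and 100% = cytotoxic reference compound wells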
# Starred values were filed as active, the others as inactive; / = no result given. Rows were chosen to be rich in hits. Some 2.2% of all compounds tested hit in one or more screens of this group.
SMILES,aSyn 5UTR inh,BaF3 tox,Ba/F3 V617F tox,APP transl inh,KLF5 inhibitor,IEC-6 cytotox
CCOc1ccc(N(C)S(=O)(=O)c2cc(-c3cc(C)no3)ccc2OC)cc1,-1.8,/,/,/,2.4,2.7
C#CC[N+](CC)(CC)CC#Cc1cccc(Cl)c1,-1.8,66.3*,73.4*,-0.6,1.6,2.8
CCN1CCN(c2ccc(S(=O)(=O)N3CCOCC3)cc2NC(=O)/C=C/c2ccc([N+](=O)[O-])cc2)CC1,3.1,/,/,/,/,/
CC(C)(C)C1CCC(OC(=O)C[N+]2(C)CCCC2)CC1 (configuration not stated),6.4,35.5*,31.9*,-11.5,-15.4,-1.5
COC(=O)Cn1cc(C(=O)OC)c2ccccc21,14.1,11.8,7.6,5.5,-20.9,-2.2
CN(C)c1cc[n+](CC(=O)c2ccc(Br)cc2)cc1,7.2,55.9*,50.6*,-3.5,-5.0,-3.1
CCOC(=O)c1c(C)nsc1NC(=O)C1CCCCC1,21.5,/,/,/,-0.8,-1.2
Cc1cc(OCC[N+]2(C)CCCCC2)nc2ccccc12,-8.4,47.6*,49.9*,/,-31.6,-8.7
CCCC(C)NC(=S)NC(=O)c1cc(S(=O)(=O)N2CCOCC2)ccc1C (configuration not stated),41.1,4.5,-0.8,-18.1,14.1,-3.3
CCN1CCN(C(=O)Nc2cccc3ccccc23)CC1,-30.6,2.6,-0.2,57.2*,-19.9,2.4
N#C/C(=C\c1cn(Cc2ccc(F)cc2)c2ccccc12)C(=O)NCc1ccco1,39.0,4.9,-1.2,-5.0,20.3,4.6
CCOc1ccc(/C=N/OCC(=O)NCc2ccco2)cc1,2.2,1.6,6.1,-4.5,-19.6,0.5
CCN(CC)c1ccc(/C=N/n2c(-c3ccccc3Br)n[nH]c2=S)cc1,77.5*,-0.3,3.0,/,3.6,2.1
N#CC(C#N)=C1C=CC=CN1/C(=C\c1ccccc1)C(=O)c1cccs1,-9.4,-2.1,-4.5,-6.2,-16.0,2.7
O=C(Nc1ccc(OCc2ccccc2Cl)cc1)c1cccnc1,90.3*,/,/,/,-0.8,16.9
CC(C)(C)NC(=O)C(c1ccncc1)N(C(=O)Cn1nnc(-c2ccc(F)cc2)n1)c1ccc(F)cc1 (configuration not stated),-10.4,81.3*,3.1,-22.2,-9.4,3.2
C=CCNC(=O)CSc1cc([N+](=O)[O-])cc(S(=O)(=O)Cc2ccccc2)c1,6.5,38.3*,-4.8,-0.9,-6.3,2.5
CCOC(=O)c1sc(NS(=O)(=O)c2ccccc2)nc1C,11.9,1.2,1.2,-1.5,-19.4,-0.4
O=C(Nc1cnn(Cc2c(Cl)cccc2Cl)c1)C(c1ccccc1)c1ccccc1,13.4,7.0,-0.9,77.8*,-28.0,-7.3
S=C(Nc1ccccc1Cl)NC1CCN(Cc2ccccc2)CC1,8.9,8.6,2.0,3.9,-1.0,-5.1
COc1cc(OC)cc(C(=O)NC(C)CNc2ccc(Cl)cc2[N+](=O)[O-])c1 (configuration not stated),27.4,/,/,/,-13.7,-6.6
COc1ccc(S(=O)(=O)Nc2cc(Sc3ncn[nH]3)c(O)c3ccccc23)cc1,/,86.6*,89.8*,8.8,89.2*,13.1
CN(C)c1cc[n+](Cc2c(Cl)cccc2Cl)cc1,7.5,80.3*,98.2*,1.6,5.5,-5.1
Cc1nn(-c2cc(N3CCCCC3)ccc2N)c(=O)c2ccccc12,-5.2,-2.0,-7.3,-5.6,-30.7,-7.4
Cc1ccc(CSc2nc3ccncc3[nH]2)cc1,72.5*,15.5,3.6,-147.5,53.4,6.7
SMILES,aSyn 5UTR inh,BaF3 tox,Ba/F3 V617F tox,APP transl inh,KLF5 inhibitor,IEC-6 cytotox
C=CCN(C(=O)Nc1ccc(F)cc1)C1CC(=O)N(c2ccc(OC)cc2)C1=O (configuration not stated),/,-0.7,-0.2,20.8,-10.9,5.5
COc1ccc(C(=O)/C=C/C(=O)N(CC(=O)NC2CCCCC2)Cc2ccc(F)cc2)c(O)c1,71.8*,6.2,1.3,77.8*,16.8,-7.3
Cn1c(-c2cccs2)[n+](C)c2ccccc21,13.7,32.2*,48.8*,-7.3,11.9,6.8
Cc1ccccc1CC1(CO)CCCN(Cc2c(C)nn(C)c2Cl)C1 (configuration not stated),-13.5,79.8*,0.3,8.9,-11.3,9.8
Nc1cccc(CCc2nc3cc4ccccc4cc3[nH]2)c1,-48.0,50.5*,88.4*,17.4,-48.5,49.0*
CC(C)OC(=O)c1ccccc1C(=O)c1ccc(N)c([N+](=O)[O-])c1,4.4,2.5,-2.8,6.8,0.4,-2.5
NS(=O)(=O)c1ccc(NC(=O)CN2C(=O)C3C4C=CC(C4)C3C2=O)cc1 (configuration not stated),-3.4,2.8,1.6,-4.8,-20.5,2.0
CCOc1ccc(CN=C(N)N=C(N)N)cc1Cl,9.3,27.3*,21.1,-22.5,5.4,-1.2
c1ccc2c(c1)CC(N1CCCCC1)c1ccccc1S2 (configuration not stated),89.8*,/,/,/,/,/
O=C(c1ccccc1)c1nn(-c2ccc(Cl)cc2)c(=O)cc1C(F)(F)F,-219.1,30.3*,19.4,-5.9,-39.0,1.7
CC(C)C(=O)c1cn(CC(=O)NCc2ccco2)c2ccccc12,-42.4,2.8,1.7,-13.0,4.1,2.8
CN1C[C@@H]2C[C@@H](C3=Cc4cc(Cl)ccc4OC3)N3CCC[C@@]23C1=O,11.7,6.6,-0.9,-4.7,-37.0,-2.6
CC1CCN(S(=O)(=O)c2ccc(C(=O)N3CCCC(C(F)(F)F)C3)cc2)CC1 (configuration not stated),10.5,/,/,/,/,/
CCOc1ccccc1NC(=O)c1ccc2c(c1)C(=O)N(CC)C2=O,-19.9,/,/,/,-37.4,-0.4
O=C(N/N=C/c1cc(Cl)ccc1O)c1ccc(Br)cc1,/,6.7,2.2,56.4*,19.2,11.4
CC(=O)c1cccc(NC(=O)Cn2cnc(S(=O)(=O)N3CCCC3)c2)c1,5.6,/,/,/,-23.4,-11.5
COc1cc(OC)cc(-c2nnc(SCC(=O)Nc3cc(C)on3)o2)c1,/,94.8*,1.3,-8.4,-18.6,-5.3
O=c1cnn(Cc2ccc(F)cc2)c2ccccc12,7.4,/,/,/,7.2,4.0
O=C(NC1CCCC1)c1cc(COc2ccc3ncccc3c2)on1,9.3,43.5*,36.5*,/,-32.7,3.4
O=C(N/N=C/c1ccc[nH]1)c1ccc(COc2cccc3cccnc23)cc1,104.0*,80.4*,86.5*,46.1*,-21.6,38.7*
CC(C)[C@H](NC(=O)c1ccco1)C(=O)N(C)Cc1ccc(C(F)(F)F)cc1,-19.1,/,/,/,-26.3,0.4
COc1cc(CNCCc2ccc(S(N)(=O)=O)cc2)ccc1OCc1ccc(Cl)cc1,-64.2,12.3,0.8,11.2,-7.9,-2.1
O=[N+]([O-])c1nn(-c2ccccc2)n(O)c1=NC1CCN(Cc2ccccc2)CC1,76.4*,10.9,0.8,5.5,-9.8,5.8
COCC(C)NC(=O)NC1(C(F)(F)F)Oc2ccc(Cl)cc2O1 (configuration not stated),-24.5,34.7*,37.7*,26.4,-17.7,0.7
